The text below walks through data of PubChem BioAssay (Tox21).

Records with an inconclusive call do not appear. Values without a mark were called inactive. Active and inactive are the calls of the source. The call rests on the fitted dose curve.
On the % scale 0 is the no-effect control and ±100 the full control effect; potency means the concentration at half of the fitted maximal effect.

Acetylcholinesterase (Homo sapiens), sequence (P22303 whole entry, looked up): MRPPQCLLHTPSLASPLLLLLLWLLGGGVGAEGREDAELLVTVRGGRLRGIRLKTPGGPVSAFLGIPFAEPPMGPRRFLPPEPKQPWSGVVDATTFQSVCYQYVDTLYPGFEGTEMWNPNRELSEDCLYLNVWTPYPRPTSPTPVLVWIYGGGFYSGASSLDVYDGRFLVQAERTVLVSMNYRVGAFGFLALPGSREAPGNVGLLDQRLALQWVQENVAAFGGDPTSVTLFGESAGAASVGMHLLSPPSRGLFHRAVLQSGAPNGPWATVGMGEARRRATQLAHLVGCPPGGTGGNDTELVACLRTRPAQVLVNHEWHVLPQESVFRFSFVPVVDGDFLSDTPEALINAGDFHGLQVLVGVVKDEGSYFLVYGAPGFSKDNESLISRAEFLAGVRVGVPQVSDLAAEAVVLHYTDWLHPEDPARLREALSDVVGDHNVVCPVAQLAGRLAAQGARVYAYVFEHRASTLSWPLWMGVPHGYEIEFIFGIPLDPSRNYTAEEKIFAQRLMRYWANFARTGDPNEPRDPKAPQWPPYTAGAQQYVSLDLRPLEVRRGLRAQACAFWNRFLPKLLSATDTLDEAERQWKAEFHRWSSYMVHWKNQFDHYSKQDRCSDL

This assay addresses Acetylcholinesterase (Homo sapiens) (UniProt P22303). Nature of the assay: Acetylcholinesterase (AChE) small molecule antagonists: colormetric cell-based qHTS assay (AID 1347395). Further: nearly all actives have a fitted effect of over 30% in size. Particulars: SH-SY5Y cells AChE activity, colorimetric (Ellman); series mostly up to 115 µM; activity, negative = inhibition: at the top concentration. The gist of the method:
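Quantitative HTS in attached SH-SY5Y cells: 30 min compound exposure, then 90 min with acetylthiocholine and DTNB at 37 C; colour from thiocholine reports AChE activity.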
On to `CC(C)c1nc(CN(C)C(=O)N[C@H](C(=O)N[C@@H](Cc2ccccc2)C[C@H](O)[C@H](Cc2ccccc2)NC(=O)OCc2cncs2)C(C)C)cs1`, for which the “activity, negative = inhibition” value is 0.146% [at 52.9 µM].
Take `Cc1cccc(C)c1NC(=O)CN1CCN(CCCC(c2ccc(F)cc2)c2ccc(F)cc2)CC1`: the “activity, negative = inhibition” value was 0.552% [at 52.9 µM].
The same measure, in the same setting: the value for `CC(C)Oc1ccccc1O` was 5.08%.
As for `c1ccc(Nc2cccc3ccccc23)cc1`, the Potency entry was “inactive”.
Still for that read-out and setting: the value for `c1ccc(OCCOc2ccccc2)cc1` was “inactive”.
For `CCOC(=O)c1ccc(OCCN2C[C@H](O)[C@@H](O)[C@H](O)[C@H]2CO)cc1`, the “activity, negative = inhibition” value was 1.25% [at 52.9 µM].
Take `CCCc1nc(C)c2c(=O)[nH]c(-c3cc(S(=O)(=O)N4CCN(CC)CC4)ccc3OCC)nn12`: the “activity, negative = inhibition” value was 4.58% [at 52.9 µM].
With `C[C@]12C=CC(=O)C=C1CC[C@H]1[C@@H]3C[C@@H](O)[C@](O)(C(=O)CO)[C@@]3(C)C[C@H](O)[C@@]12F`, the Potency entry was “inactive”.
In the case of `Cc1cc(O)c(C(C)(C)C)cc1Sc1cc(C(C)(C)C)c(O)cc1C`, the “activity, negative = inhibition” value was 5.75%.
Turning to `NCCOCCN`, the “activity, negative = inhibition” value is 2.58%.
Still for that read-out and setting: the value for `CCCCN(CCO)CCCC` was 2.32%; that for `O=C(O)c1ccccc1Nc1cc(Cl)ccc1C(=O)O` was 1.23% [at 23.6 µM]; that for `COCCOC(=O)C1=C(C)NC(C)=C(C(=O)OC(C)C)C1c1cccc([N+](=O)[O-])c1` (stereo not given) was -1.45% [at 52.9 µM].
Consider `OC[C@H]1O[C@H](O[C@]2(CCl)O[C@H](CCl)[C@@H](O)[C@@H]2O)[C@H](O)[C@@H](O)[C@H]1Cl`, for which the Potency result was “inactive”.
Consider `CC(=O)OCCN(CCOC(C)=O)c1ccc(N=Nc2ccc([N+](=O)[O-])cc2C#N)cc1`, for which the “activity, negative = inhibition” value is -5.34%.
On to `O=S(=O)(O)c1cc(Cl)c(Cl)cc1Cl`, for which the “activity, negative = inhibition” value was -1.71%.
Still for that read-out and setting: the value for `CCCCN(CCCC)CCCCCCN(CCCC)CCCC` was 0.226%; that for `CC(O)c1ccccc1` (stereo not given) was -0.614%.
In the case of `CO[Si](CCCNCCN)(OC)OC`, the Potency result was “inactive”.
With `C=C1c2cccc(O)c2C(O)=C2C(=O)[C@]3(O)C(O)=C(C(N)=O)C(=O)[C@@H](N(C)C)[C@@H]3[C@@H](O)[C@H]12`, the “activity, negative = inhibition” value is -0.0841% [at 52.9 µM].
On to `O=c1cc[nH]c(=O)[nH]1`, for which the Potency result is “inactive”.
Consider `CC[C@H](c1ccc(O)cc1)[C@@H](CC)c1ccc(O)cc1`, for which the Potency entry was “inactive”.
For the molecule `Cc1ccc(C(C)(C)O)cc1`, the “activity, negative = inhibition” value is 1.37%.
Regarding `Cc1cc(O)c(C(C)C)cc1Cl`, the Potency result was “inactive”.
For `CCCCCCCCCCCSCC(=O)O`, the “activity, negative = inhibition” value was -5.93%.
On the same count and under the same terms, the value for `CS(C)(=O)=O` was 2.73%.
Take `C/C=C/C(=O)CCCC`: the “activity, negative = inhibition” value is 1.37%.
On the same count and under the same terms, the value for `CCCCCC(CC)OC(=O)CCCOc1ccc(Cl)cc1Cl` (stereo not given) was 1.62%; that for `C=CC/C=C/C` was -1.84%; that for `CCOC(=O)c1ccc(I)cc1` was -0.824%.
Regarding `CCC1OCC(COc2ccc(Oc3ccccc3)cc2)O1` (stereo not given), the “activity, negative = inhibition” value was 2.86%.
In the case of `N#CCC(=O)O`, the Potency entry was “inactive”.
For `CC(C)OC(=O)C(C)(C)Oc1ccc(C(=O)c2ccc(Cl)cc2)cc1`, the Potency entry is “inactive”.
As for `O=P(c1ccccc1)(c1ccccc1)c1ccccc1`, the “activity, negative = inhibition” value was -0.631%.
Regarding `O=C(O)CNC(=O)c1ccc(CO)o1`, the “activity, negative = inhibition” value was 1.23%.
For the molecule `CCN=C1C=CC(=C(c2ccc(N(CC)CC)cc2)c2ccc(N(CC)CC)cc2)c2ccccc21`, the Potency is 62.9 µM (active).
In the case of `COCC(C)N` (stereo not given), the Potency entry is “inactive”.
In the case of `COc1ccc(C2CNC(=O)C2)cc1OC1CCCC1` (stereo not given), the “activity, negative = inhibition” value was -1.1% [at 52.9 µM].
On to `CCOC(=O)COc1ccc2c(C)c(CCN(CC)CC)c(=O)oc2c1Cl`, for which the Potency is 13.8 µM (active).
For `O=C(O)CCSSCCC(=O)O`, the “activity, negative = inhibition” value is 0.204%.
